Inconclusive results are not listed. The source made the active and inactive calls. The call rests on the fitted dose curve; in most records, active means well fitted cell-killing curve with a large enough effect; inconclusive means small, poorly fitted or top-dose-only effect; inactive means flat fitted curve, though single readings scatter.
Legend:
[1] = Cell Viability - LYMP2-023 (AID 975);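 further: cellular ATP measured by luciferase luminescence as viability proxy; series mostly up to about 92 µM; cells exposed to compound for 24 hours at 37 °C; nearly all actives have a fitted effect of over 55% in size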
Outline: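 In this qHTS, ATP-based luciferase luminescence (CellTiter-Glo) is quantified in human lymphoblastoid cells after 24 hr compound treatment at 37 C; tetraoctylammonium bromide serves as positive control. Concentration-response curves are Hill-fitted to give AC50.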

[2] = Cell Viability - LYMP2-025 (AID 976); further: series mostly up to about 92 µM
Outline: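 Luminescent ATP readout after 24 hr treatment of a human lymphoblastoid line (LYMP2-025, 2500 cells/well, 37 C). Reagent developed 30 min at room temperature; AC50 fitted with the Hill equation.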

[3] = Cell Viability - LYMP2-002 (AID 977);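 further: series mostly up to about 92 µM; compound exposure lasted 24 h at 37 °C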
Outline: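 Human lymphoblastoid cells, 2500/well, complete medium; 5 h 37 C settle; compound 24 h 37 C; CellTiter-Glo, 30 min RT; luminescence. Decrease in ATP = cytotoxicity; AC50 via Hill equation.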

[4] = Cell Viability - LYMP2-006 (AID 978);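 further: series mostly up to about 92 µM; cells exposed to compound for 24 hours; nearly all actives have a fitted effect of over 60% in size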
Outline: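 In this cytotoxicity screen, the human lymphoblastoid line grew in complete medium with test compounds for 24 hr at 37 C. Cellular ATP served as the viability signal.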

[5] = Cell Viability - LYMP2-007 (AID 979);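 further: cells exposed to compound for 24 h before reading; nearly all actives have a fitted effect of over 60% in size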
Outline: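 Measured via luciferase-based ATP quantitation: lymphoblastoid cells, 24 hr compound exposure at 37 C, AC50 from Hill fits.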

[6] = Cell Viability - LYMP2-008 (AID 980); further: nearly all actives have a fitted effect of over 60% in size
Outline: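 Measured: ATP-dependent luminescence, proportional to viable cell number, in human lymphoblastoid cells treated 24 hr with compound in complete culture medium. Values are AC50s from Hill-equation modelling of qHTS titrations.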

[7] = Cell Viability - LYMP2-010 (AID 981);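 further: cells exposed to compound for 24 hours at 37 °C; nearly all actives have a fitted effect of over 55% in size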
Outline: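 This 24 hr viability screen uses LYMP2-010 lymphoblastoid cells, quantifies ATP via luciferase luminescence, and derives AC50 from Hill fits of qHTS concentration-response data.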

[8] = Cell Viability - LYMP2-014 (AID 983); further: series mostly up to about 92 µM; nearly all actives have a fitted effect of over 50% in size
Outline: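 Quantitative HTS in lymphoblastoid cells: 24 hr compound exposure, then CellTiter-Glo ATP luminescence. Positive control was tetraoctylammonium bromide, 6.4pM to 92 uM.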

[9] = Cell Viability - LYMP2-016 (AID 984);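 further: cells exposed to compound for 24 hours at 37 °C; nearly all actives have a fitted effect of over 55% in size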
Outline: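 Concentration-dependent ATP depletion measured in LYMP2-016 lymphoblastoid cells, 24 h, 37 C; luciferase-based luminescent detection; Hill-equation AC50.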

[10] = Cell Viability - LYMP2-018 (AID 985); further: nearly all actives have a fitted effect of over 50% in size
Outline: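 In this qHTS viability assay, cells are treated for 24 hr and cellular ATP is quantified by luciferase-based luminescence, with tetraoctylammonium bromide as positive control.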

Measured: outcome

NS(=O)(=O)c1cc2c(cc1Cl)NCNS2(=O)=O
inactive: all assays above

N[C@@H](Cc1c[nH]c2ccc(O)cc12)C(=O)O
inactive: all assays above

CC(C)C(=O)Nc1ccc([N+](=O)[O-])c(C(F)(F)F)c1
inactive: all assays above

Nc1c2c(nc3ccccc13)CCCC2
inactive: all assays above

COc1cc2c(c(OC)c1OC)-c1ccc(OC)c(=O)cc1[C@@H](NC(C)=O)CC2
inactive: [1] | [2]

CCC1(c2ccccc2)C(=O)NCNC1=O
inactive: all assays above

NCCS(=O)(=O)O
inactive: all assays above

O=c1[nH]cc(F)c(=O)[nH]1
inactive: [1] | [2] | [3] | [8] | [9]

Cn1c(=O)c2c(ncn2C)n(C)c1=O
inactive: all assays above

CC(C)NCC(O)c1ccc(O)c(O)c1 (stereo unspecified)
inactive: all assays above

Cc1ccc(-c2cc(C(F)(F)F)nn2-c2ccc(S(N)(=O)=O)cc2)cc1
inactive: all assays above

COc1ccc2[nH]cc(CCNC(C)=O)c2c1
inactive: all assays above

Cc1cn([C@H]2C=C[C@@H](CO)O2)c(=O)[nH]c1=O
inactive: all assays above

Nc1ccn([C@H]2CC[C@@H](CO)O2)c(=O)n1
inactive: all assays above

Clc1ccc(C(c2ccccc2Cl)C(Cl)Cl)cc1 (stereo unspecified)
inactive: all assays above

COc1ccc2c(c1)c(CC(=O)O)c(C)n2C(=O)c1ccc(Cl)cc1
inactive: all assays above

O=c1c(-c2ccc(O)cc2)coc2cc(O)cc(O)c12
not listed: [7]
inactive: all other assays above

Cn1c(=O)c2[nH]cnc2n(C)c1=O
not listed: [2]
inactive: all other assays above

COc1ccc(CCN(C)CCCC(C#N)(c2ccc(OC)c(OC)c2)C(C)C)cc1OC (stereo unspecified)
inactive: [2]

Cc1cn([C@H]2C[C@H](N=[N+]=[N-])[C@@H](CO)O2)c(=O)[nH]c1=O
inactive: all assays above
